Assay [1] is described as follows: qHTS assay to identify aromatase inhibitors - cell viability counter screen (AID 743084).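 Also: cells stimulated with testosterone during compound exposure; nearly all actives have a fitted effect of over 55% in size.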 For orientation: qHTS replaces the single test concentration by a dilution series.
Assay [2] addresses Aryl hydrocarbon receptor (Homo sapiens) (UniProt P35869). In words: qHTS assay to identify small molecule that activate the aryl hydrocarbon receptor (AhR) signaling pathway (AID 743085).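 Also: HG2L7.5c1 human HepG2 liver cells with stably integrated DRE-driven firefly reporter; series mostly up to about 70 µM; nearly all actives have a fitted effect of over 15% in size.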 The gist of the method:
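HepG2 cells (HG2L7.5c1) stably carrying a firefly luciferase reporter driven by 20 dioxin responsive elements were exposed to compound for 24 h at 37C after a 5 h settling period; luminescence rise (ONE-Glo) indicated activation.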

Assay [3] in a line: qHTS assay to identify small molecule that activate the aryl hydrocarbon receptor (AhR) signaling pathway - cell viability counter screen (AID 743086).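 Also: HepG2 liver cells carrying the AhR DRE luciferase reporter; series mostly up to about 70 µM; nearly all actives have a fitted effect of over 45% in size.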 The gist of the method:
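Cytotoxicity counter screen: CellTiter-Fluor signal (30 min, 37 C) in 4000 HepG2 cells/well carrying the DRE-luciferase reporter, following 24 h compound exposure at 37 C.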

Assay [4] addresses Peroxisome proliferator-activated receptor gamma (Homo sapiens) (UniProt P37231). In words: qHTS assay to identify small molecule agonists of the peroxisome proliferator-activated receptor gamma (PPARg) signaling pathway (AID 743094; active = well fitted activation curve with a large enough effect in the signal ratio in the repeat runs, not every such curve was filed as active; the % refers to the signal ratio). Put shortly: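 GeneBLAzer PPARg UAS-bla HEK293H cells carrying a stably integrated beta-lactamase reporter were pre-incubated 5 h at 37C, then exposed to compounds in DMSO for 17 h at 37C; LiveBLAzer B/G FRET substrate was added for 1 h at room temperature and fluorescence read.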

A short description of assay [5]: qHTS assay to identify small molecule antagonists of the peroxisome proliferator-activated receptor gamma (PPARg) signaling pathway - cell viability counter screen (AID 743194). Also: nearly all actives have a fitted effect of over 55% in size. The gist of the method:
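Viability was measured as CellTiter-Glo luminescence in GeneBLAzer PPARg UAS-bla HEK293H cells. These cells had been exposed 17 h at 37 C to compounds together with rosiglitazone at 50 nM final, with the beta-lactamase readout taken in the same wells.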

The nature of assay [6]: qHTS assay for small molecule agonists of the antioxidant response element (ARE) signaling pathway (AID 743202; active = well fitted activation curve with a large enough effect in the signal ratio in the repeat runs, not every such curve was filed as active; the % refers to the signal ratio). Put shortly:
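Quantitative high-throughput format in HepG2 cells bearing an integrated ARE-beta-lactamase reporter. Compound exposure lasted 16 h at 37 C, and fluorescence was read 2 h after adding LiveBLAzer B/G substrate at room temperature.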

A short description of assay [7]: qHTS assay for small molecule agonists of the antioxidant response element (ARE) signaling pathway - cell viability counter screen (AID 743203; calls by dose curve; also: nearly all actives have a fitted effect of over 55% in size). Put shortly:
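CellSensor ARE-bla HepG2 cells, 2,000 per well, rested 5 hrs at 37C/5% CO2, then exposed to compound in DMSO for 16 hrs; viability read as CellTiter-Glo luminescence after 30 min at room temperature, in the reporter wells.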

Assay [8] is described as follows: qHTS assay for small molecule activators of the heat shock response signaling pathway - cell viability counter screen (AID 743209). Also: nearly all actives have a fitted effect of over 50% in size. The gist of the method: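 CellSensor HSE-bla HeLa cells, plated overnight at 37 C/5% CO2, were exposed to compounds in DMSO for 5 h at 37 C. Viability was then read in the same wells by CellTiter-Glo luminescence after 30 min at room temperature.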

The nature of assay [9]: qHTS assay for small molecule activators of the heat shock response signaling pathway (AID 743210; active = well fitted activation curve with a large enough effect in the signal ratio in the repeat runs, with a control signal flat, not every such curve was filed as active; the % refers to the signal ratio;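 also: HeLa cells with beta-lactamase reporter driven by heat shock elements; series mostly up to about 63 µM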). The gist of the method:
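HeLa HSE-bla cells, overnight plating; cpd in DMSO 5 h, 37 C; LiveBLAzer B/G FRET substrate 2.5 h RT; fluorescence intensity read.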

Assay [10] is described as follows: qHTS assay to identify small molecule antagonists of the peroxisome proliferator-activated receptor delta (PPARd) signaling pathway - cell viability counter screen (AID 743213). Also: nearly all actives have a fitted effect of over 50% in size. Put shortly:
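PPARd-bla HEK293H cells were treated with compounds plus agonist L165041 (300 nM final) for 17 h at 37 C. Viability was then read in the same wells by CellTiter-Glo luminescence after 30 min at room temperature.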

The nature of assay [11]: qHTS assay to identify small molecule agonists of the farnesoid-X-receptor (FXR) signaling pathway - cell viability counter screen (AID 743218). Also: nearly all actives have a fitted effect of over 45% in size. Put shortly:
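FXR-UAS-bla HEK 293T cells, plated 5 h at 37 C, were exposed to compounds for 16 h at 37 C. CellTiter-Glo was then added to the same wells as the bla readout; luminescence read after 30 min at room temperature.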

Assay [12] in a line: qHTS assay to identify small molecule antagonists of the farnesoid-X-receptor (FXR) signaling pathway - cell viability counter screen (AID 743221; active = well fitted cell-killing curve with a large enough effect in the repeat runs, not every such curve was filed as active; also: nearly all actives have a fitted effect of over 50% in size). Put shortly: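 FXR-UAS-bla HEK 293T cells were treated with test compounds plus chenodeoxycholic acid (50 uM final) for 16 h at 37 C. Cell viability in the same wells was then read as CellTiter-Glo luminescence after 30 min at room temperature.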

The target of assay [13] is Vitamin D3 receptor (Homo sapiens) (UniProt P11473). In words: qHTS assay to identify small molecule agonists of the vitamin D receptor (VDR) signaling pathway (AID 743222; calls by dose curve). Put shortly: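 VDR-bla cells were plated 4 h at 37C/5% CO2, then exposed to compounds in DMSO for 16 h. After LiveBLAzer B/G FRET substrate addition and 2 h at room temperature, beta-lactamase reporter fluorescence was read.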

Assay [14] has the same target. In words: qHTS assay to identify small molecule antagonists of the vitamin D receptor (VDR) signaling pathway (AID 743223; active = well fitted inhibition curve with a large enough effect in the signal ratio in the repeat runs, not every such curve was filed as active; the % refers to the signal ratio). Put shortly: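 VDR-bla cells were plated, incubated 4 h at 37C, then given compound and 1alpha,25-dihydroxyvitamin D3 (3 nM final). After 16 h at 37C, LiveBLAzer B/G FRET substrate was added for 2 h at room temperature and fluorescence read.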

For assay [15], the target named is Peroxisome proliferator-activated receptor delta (Homo sapiens) (UniProt Q03181). In words: qHTS assay to identify small molecule agonists of the peroxisome proliferator-activated receptor delta (PPARd) signaling pathway (AID 743212; calls by dose curve; also: potency is read from the fitted curve at half-maximal effect). Put shortly: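 HEK293H PPARd-bla cells; 5 h preincubation 37 C/5% CO2; compound (DMSO) 37 C; LiveBLAzer B/G FRET substrate 2 h RT; fluorescence intensity.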

Assay [16] deals with Bile acid receptor (Homo sapiens) (UniProt Q96RI1). In words: qHTS assay to identify small molecule antagonists of the farnesoid-X-receptor (FXR) signaling pathway (AID 743217; active = well fitted inhibition curve with a large enough effect in the signal ratio in the repeat runs, not every such curve was filed as active; the % refers to the signal ratio). The gist of the method:
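FXR-UAS-bla HEK 293T cells pre-incubated 5 h at 37 °C, then exposed to compounds with chenodeoxycholic acid (50 uM final) for 16 h at 37 °C. Beta-lactamase reporter read by LiveBLAzer B/G FRET substrate fluorescence after 2 h at room temperature.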

Assay [17] shares this target. In words: qHTS assay to identify small molecule agonists of the farnesoid-X-receptor (FXR) signaling pathway (AID 743220; active = well fitted activation curve with a large enough effect in the signal ratio in the repeat runs, not every such curve was filed as active; the % refers to the signal ratio). The gist of the method:
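Beta-lactamase reporter under UAS control in GeneBLAzer FXR HEK 293T cells (5000/well) measured with LiveBLAzer FRET substrate after 2 h at room temperature. Compound exposure lasted 16 h at 37C.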

In assay [18] the target is Peroxisome proliferator-activated receptor delta (Homo sapiens) (UniProt Q03181). In words: qHTS assay to identify small molecule antagonists of the peroxisome proliferator-activated receptor delta (PPARd) signaling pathway (AID 743215; active = well fitted inhibition curve with a large enough effect in the signal ratio in the repeat runs, not every such curve was filed as active; the % refers to the signal ratio;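 also: cells stimulated with agonist L165041 at 300 nM final during compound exposure; series mostly up to about 62 µM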). The gist of the method:
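PPARd UAS-bla HEK293H cells were pre-incubated 5 h at 37 C, then given test compounds in DMSO plus agonist L165041 (300 nM final). After 17 h at 37 C, beta-lactamase FRET substrate was added; fluorescence read after 2 h at room temperature.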

Assay [19] has as its target Peroxisome proliferator-activated receptor gamma (Homo sapiens) (UniProt P37231). In words: qHTS assay to identify small molecule antagonists of the peroxisome proliferator-activated receptor gamma (PPARg) signaling pathway (AID 743191; calls by dose curve; also: series mostly up to about 63 µM; nearly all actives have a fitted effect of over 30% in size). The gist of the method: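 Beta-lactamase reporter under UAS control in HEK293H PPARg-bla cells; compound treatment 17 h at 37C. Read-out: fluorescence intensity after 1 h room-temperature incubation with LiveBLAzer B/G FRET substrate.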

Assay [20] in a line: qHTS assay to identify small molecule agonists of the peroxisome proliferator-activated receptor delta (PPARd) signaling pathway - cell viability counter screen (AID 743211). Also: nearly all actives have a fitted effect of over 55% in size. Put shortly:
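PPARd-bla HEK293H cells (UAS-beta-lactamase reporter) were treated with compounds for 17 h at 37 C. Viability was then read in the same wells by CellTiter-Glo luminescence after 30 min at room temperature.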

Inconclusive results are not listed. The source made the active and inactive calls. Unless noted, calls follow the shape of the dose curve; as a rule, active = well fitted curve in the direction sought with a large enough effect in the repeat runs; inconclusive = weak or mixed curves; inactive = no such curve, though single readings can be large; an effect the other way counts as inactive or inconclusive.

Bile acid receptor (Homo sapiens), sequence (Q96RI1 whole entry, looked up): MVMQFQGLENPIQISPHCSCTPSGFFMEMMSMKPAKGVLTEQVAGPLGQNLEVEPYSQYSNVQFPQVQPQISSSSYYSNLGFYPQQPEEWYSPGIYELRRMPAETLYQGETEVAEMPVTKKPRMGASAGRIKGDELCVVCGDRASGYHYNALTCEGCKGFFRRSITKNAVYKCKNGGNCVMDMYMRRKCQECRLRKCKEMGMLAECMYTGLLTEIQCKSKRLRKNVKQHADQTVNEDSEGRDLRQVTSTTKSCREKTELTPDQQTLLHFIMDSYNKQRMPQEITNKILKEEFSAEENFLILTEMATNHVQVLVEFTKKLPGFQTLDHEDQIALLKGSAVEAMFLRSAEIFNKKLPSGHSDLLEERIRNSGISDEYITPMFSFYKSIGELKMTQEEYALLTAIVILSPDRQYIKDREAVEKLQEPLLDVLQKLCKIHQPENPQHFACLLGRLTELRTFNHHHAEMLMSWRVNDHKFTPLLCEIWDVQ
Aryl hydrocarbon receptor (Homo sapiens), sequence (P35869 whole entry, looked up): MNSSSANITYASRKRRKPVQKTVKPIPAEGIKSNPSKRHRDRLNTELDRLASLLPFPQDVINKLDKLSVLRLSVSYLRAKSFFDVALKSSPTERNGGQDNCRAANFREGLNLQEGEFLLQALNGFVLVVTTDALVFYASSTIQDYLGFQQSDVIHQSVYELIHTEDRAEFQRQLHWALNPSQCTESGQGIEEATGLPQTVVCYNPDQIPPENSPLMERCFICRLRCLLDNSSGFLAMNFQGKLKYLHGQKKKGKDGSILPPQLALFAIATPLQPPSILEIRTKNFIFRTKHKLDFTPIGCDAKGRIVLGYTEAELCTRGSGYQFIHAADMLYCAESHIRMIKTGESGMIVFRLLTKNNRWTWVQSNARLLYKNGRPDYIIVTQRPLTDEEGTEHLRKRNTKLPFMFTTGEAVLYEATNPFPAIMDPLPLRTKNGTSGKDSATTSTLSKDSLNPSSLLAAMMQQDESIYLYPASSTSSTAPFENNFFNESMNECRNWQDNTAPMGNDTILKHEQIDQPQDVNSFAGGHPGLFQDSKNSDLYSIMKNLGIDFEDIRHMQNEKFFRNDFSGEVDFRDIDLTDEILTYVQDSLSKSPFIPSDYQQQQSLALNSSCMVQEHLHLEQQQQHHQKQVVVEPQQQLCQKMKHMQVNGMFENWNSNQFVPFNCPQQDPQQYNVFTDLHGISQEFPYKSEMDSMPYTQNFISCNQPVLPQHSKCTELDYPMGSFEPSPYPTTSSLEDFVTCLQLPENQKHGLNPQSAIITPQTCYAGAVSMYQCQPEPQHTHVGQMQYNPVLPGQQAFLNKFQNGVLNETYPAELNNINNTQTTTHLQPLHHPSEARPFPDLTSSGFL
Peroxisome proliferator-activated receptor gamma (Homo sapiens), sequence (P37231 whole entry, looked up): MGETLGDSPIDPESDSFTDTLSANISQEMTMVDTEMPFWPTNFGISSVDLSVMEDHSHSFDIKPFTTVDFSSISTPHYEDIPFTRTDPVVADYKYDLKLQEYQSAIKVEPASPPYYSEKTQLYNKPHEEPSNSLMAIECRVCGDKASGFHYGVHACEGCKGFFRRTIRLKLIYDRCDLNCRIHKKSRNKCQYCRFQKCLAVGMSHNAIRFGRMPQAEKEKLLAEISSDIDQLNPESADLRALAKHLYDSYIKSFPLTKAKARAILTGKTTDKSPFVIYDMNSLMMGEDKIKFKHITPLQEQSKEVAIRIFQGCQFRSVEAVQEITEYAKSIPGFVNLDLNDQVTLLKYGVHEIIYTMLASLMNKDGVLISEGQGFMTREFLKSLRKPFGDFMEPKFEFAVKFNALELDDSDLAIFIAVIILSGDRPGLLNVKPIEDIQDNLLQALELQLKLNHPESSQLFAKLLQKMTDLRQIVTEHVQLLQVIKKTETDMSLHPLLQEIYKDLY
Peroxisome proliferator-activated receptor delta (Homo sapiens), sequence (Q03181 whole entry, looked up): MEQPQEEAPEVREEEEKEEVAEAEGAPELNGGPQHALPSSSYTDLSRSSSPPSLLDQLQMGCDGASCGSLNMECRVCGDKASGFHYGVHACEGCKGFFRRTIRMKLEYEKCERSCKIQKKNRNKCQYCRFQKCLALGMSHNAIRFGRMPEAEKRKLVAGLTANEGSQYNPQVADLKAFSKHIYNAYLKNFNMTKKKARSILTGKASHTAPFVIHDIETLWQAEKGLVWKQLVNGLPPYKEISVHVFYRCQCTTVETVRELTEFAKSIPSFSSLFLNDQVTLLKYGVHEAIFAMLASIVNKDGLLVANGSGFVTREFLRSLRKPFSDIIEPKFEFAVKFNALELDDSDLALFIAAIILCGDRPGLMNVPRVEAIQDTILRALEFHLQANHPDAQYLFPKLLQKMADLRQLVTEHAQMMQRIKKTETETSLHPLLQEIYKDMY
Vitamin D3 receptor (Homo sapiens), sequence (P11473 whole entry, looked up): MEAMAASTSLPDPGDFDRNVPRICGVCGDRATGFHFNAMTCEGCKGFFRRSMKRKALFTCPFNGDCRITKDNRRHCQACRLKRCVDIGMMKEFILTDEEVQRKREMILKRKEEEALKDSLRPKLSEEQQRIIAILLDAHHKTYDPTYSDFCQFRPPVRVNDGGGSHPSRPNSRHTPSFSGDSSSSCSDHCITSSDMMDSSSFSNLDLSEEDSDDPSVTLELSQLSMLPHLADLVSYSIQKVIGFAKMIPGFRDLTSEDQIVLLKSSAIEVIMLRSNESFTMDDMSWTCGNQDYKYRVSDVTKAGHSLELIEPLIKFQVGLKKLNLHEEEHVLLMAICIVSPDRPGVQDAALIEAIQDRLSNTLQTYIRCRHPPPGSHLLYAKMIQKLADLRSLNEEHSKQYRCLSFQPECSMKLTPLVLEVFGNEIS

Consider `CCCCCCCO`, for which the Potency result in assay [1], in assay [2], in assay [3], in [6] and in assay [7] was “inactive” in each case. In addition, the call in assay [4], in assay [5], in assay [8], in assay [9], in assay [10] and in assay [11] was inactive. The compound was classed as inactive in assay [12], in [13] and in assay [14].
On to `NCCCCCCN`, for which the Potency entry in [1], in [2], in [3], in [6], in assay [7] and in [15] was “inactive” in each case. The call in assay [4], in [5], in [8], in assay [9], in assay [10] and in [12] was inactive. In addition, the result in [13] and in assay [14] was inactive.
For the compound `C=CCc1ccc(OC)c(OC)c1`, the Potency result in [1], in assay [2], in assay [3], in assay [6], in assay [7] and in [15] was “inactive” in each case. The compound was classed as inactive in assay [4], in assay [5], in [8], in assay [9], in assay [10] and in assay [16]. For the same compound, the compound was called inactive in assay [17], in [12] and in assay [13].
`CC(C)(Oc1ccc(CCNC(=O)c2ccc(Cl)cc2)cc1)C(=O)O`: the Potency result in assay [1], in [2], in assay [3], in [6] and in [7] was “inactive” throughout. In addition, the outcome in assay [5], in assay [8], in assay [9], in assay [10], in [18] and in assay [16] was inactive. Also, the compound was called inactive in assay [17], in assay [12], in assay [13] and in assay [14]. Also, in assay [15], the Potency is 38.9 µM (active).
For the compound `CNC(=O)Oc1ccc2c(c1)[C@]1(C)CCN(C)[C@@H]1N2C`, the Potency result in assay [1], in [3], in [6], in assay [7] and in assay [15] was “inactive” in each case. The compound was classed as inactive in assay [4], in assay [19], in [5], in [8], in [9] and in assay [20]. Also, the outcome in assay [10], in assay [18], in [16], in [11], in assay [17] and in [12] was inactive. In addition, the compound was classed as inactive in assay [13] and in assay [14].
On to `CC(C)CC(=O)CC(C)CC(C)C` (centres undefined), for which the Potency result in assay [1], in assay [3], in assay [6], in [7] and in [15] was “inactive” in each case. Moreover, the outcome in assay [4], in assay [5], in [8], in [9], in [10] and in [18] was inactive. The call in [16], in [17] and in assay [12] was inactive.
In the case of `COC(=O)CCCC(=O)OC`, the Potency result in assay [3], in assay [6], in assay [7] and in assay [15] was “inactive” throughout. The call in assay [5], in assay [8], in assay [9], in assay [10], in assay [18] and in [16] was inactive. Also, the compound was classed as inactive in [11], in assay [17], in assay [12], in assay [13] and in assay [14].
Turning to `O=C(O)Cn1c(=O)n(Cc2ccc(Br)cc2F)c(=O)c2ccc(Cl)cc21`, the Potency entry in assay [2], in assay [6] and in [7] was “inactive” in each case. Moreover, the compound was classed as inactive in [5], in assay [8], in assay [9], in [20], in assay [10] and in assay [16]. Further, the compound was classed as inactive in [17], in assay [12] and in assay [13].
As to `COc1ccc(N)c(C)c1`, the Potency entry in assay [1], in assay [2], in assay [3], in assay [6], in [7] and in [15] was “inactive” in each case. For the same compound, the compound was classed as inactive in assay [5], in [8], in assay [9], in assay [20], in assay [10] and in assay [16]. In addition, the compound was called inactive in assay [11], in [17], in assay [12], in [13] and in assay [14].
Consider `CCCCCCCCCCN`, for which the Potency entry in assay [1], in [2], in assay [3], in assay [6], in [7] and in assay [15] was “inactive” each time. The compound was called inactive in [5], in assay [8], in assay [9], in [10], in assay [18] and in assay [11]. Besides, the result in assay [12] was inactive.
